ChEMBL document CHEMBL4513216, “Probing the Open Global Health Chemical Diversity Library for Multistage-Active Starting Points for Next-Generation Antimalarials” (ACS Infect Dis, 2020)
About 2,700 (4%) of roughly 68,000 compounds showed an effect of 50% or more. The entries come from a sample that favours strong results as a whole.

tested on: Plasmodium berghei; test: Screen against P. berghei liver stage (PbLuc), transformed with Luciferase, at 2uM; format: functional, HepG2; conditions: tested at 2 uM

Row | SMILES | INHIBITION
1 | Cn1cc(CN2CCCC(CCc3ccccc3C(F)(F)F)C2)cn1 (stereo not given) | 24.55%
2 | NS(=O)(=O)N1CCC(C(=O)Nc2cccc(OC(F)F)c2)CC1 | 50.98%
3 | CC(=O)NCC1CCC2(CCN(c3ncnc4oc(C)nc34)CC2)O1 (stereo not given) | -7.91%
4 | Cn1cc(CC2CC(=O)N(Cc3ccc(Cl)cc3)C2=O)cn1 (stereo not given) | 29.4%
5 | Cc1nc(CNCC2CN(C)CCO2)cs1 (stereo not given) | -50.23%
6 | CCc1cccc(N2CCC(NC(=O)C3CCCO3)CC2)c1 (stereo not given) | 22.53%
7 | COCC1(CNC(=O)[C@@]23CNC[C@@H]2CN(C2CCCC2)C3)CC1 | 83.98%
8 | COc1ccc(C2(NCc3c(C)nc4c(C)cccn34)CCCC2)cc1 | -43.11%
9 | O=C(NCCn1nc2ccccn2c1=O)c1cc(C2CC2)[nH]n1 | 25.03%
10 | Cc1cc(C2CCCN(Cc3cccnc3)C2)n[nH]1 (stereo not given) | 30.82%
11 | O[C@]12CCNC[C@H]1CN(c1ccnc3ccccc13)CC2 | 16.35%
12 | COCCNC(=O)NCCCOC1CCCc2ccccc21 (stereo not given) | 58.9%
13 | CCS(=O)(=O)CCN1CCCC1c1noc(C)n1 (stereo not given) | 49.02%
14 | COCC[C@]1(O)CCN(Cc2nc(C)c(C)s2)C[C@H]1C | 11.48%
15 | O=C([C@H]1C[C@H]2OCC[C@H]2N(CC2CCOCC2)C1)N1CCCC1 | 58.93%
16 | Cc1nccn1CCC1CCCCN1Cc1cnc(N(C)C)nc1 (stereo not given) | -4.51%
17 | CCn1ncc2c1NC(=O)C(C#N)C21CCCC1 (stereo not given) | -12.09%
18 | Cc1cc(CN(C)CCN(C)c2ccccc2)no1 | 7.62%
19 | O=C([C@H]1C[C@H]2OCC[C@H]2N(CC2CC2)C1)N1CCCC1 | 63.14%
20 | CC(C)N(C)C(=O)C1CCC(=O)N(CCc2cccc(F)c2)C1 (stereo not given) | 68.39%
21 | Cc1ccc(C(=O)N2C[C@@H]3CCCO[C@@H]3[C@H](N3CCOCC3)C2)cn1 | -35.23%
22 | CNc1ncc(-c2csc(NC(=O)C[C@H]3COCCN3)n2)cn1 | 12.21%
23 | OC(CN1CC(n2cccn2)C1)c1ccc2c(c1)OCCO2 (stereo not given) | -28.22%
24 | CS(=O)(=O)N1CC(c2n[nH]c3ncccc23)C1 | 31.98%
25 | O=C(Nc1cccnc1)[C@H]1C[C@H]2CN(Cc3ccc(F)cc3)C[C@@H]1O2 | 6.35%
26 | O=C(Cc1cnc(-c2c(Cl)cccc2Cl)s1)N1CCOCC1 | 56.75%
27 | COC(=O)c1ccc2ccn(CC3CCCO3)c(=O)c2c1 (stereo not given) | 52.21%

Row | SMILES | INHIBITION
28 | COCCOCC(=O)NC1CCN(c2ccccn2)CC1 | -1.01%
29 | CC(C)CN1CCC(C(=O)Nc2cc(C(F)(F)F)c[nH]c2=O)CC1 | -68.89%
30 | O=C(c1cccc(S(=O)(=O)NCCc2nccs2)c1)N1CCOCC1 | 3.58%
31 | Cc1cc(C)c2nc(CN3CCCC(c4cc[nH]n4)C3)cc(O)c2c1 (stereo not given) | -45.64%
32 | CN(C)c1ccc(CNC(=O)NCCc2ccccn2)cn1 | 11.2%
33 | c1ccc(NC[C@@H]2CCC[C@@H]3CN(Cc4nccs4)C[C@@H]32)nc1 | 38.11%
34 | Cc1cccc(N2CC(c3nnc(N)s3)CC2=O)c1 (stereo not given) | 52.23%
35 | CS(=O)(=O)c1ccc(Cl)c(NC(=O)NCCC2=CCCCC2)c1 | 36.66%
36 | CCOc1cc(C(=O)N2CCCC(c3noc(CC)n3)C2)ccn1 (stereo not given) | 43.79%
37 | CCCc1n[nH]c(C2CN(C(=O)CCn3cc(C)cn3)CCO2)n1 (stereo not given) | 14.21%
38 | CNC(=O)CS(=O)(=O)NC1CCC(C)CC1 (stereo not given) | 7.46%
39 | CN(C)CCN1CC(C(=O)N2CCC(c3cc(=O)[nH]cn3)CC2)CC1=O (stereo not given) | 47.64%
40 | Cc1cc(C(=O)NCC2COCc3c(C)nnn3C2)no1 (stereo not given) | 14.39%
41 | CCc1nc(C2CCCN2C(=O)CCc2nc(C(C)(C)C)no2)no1 (stereo not given) | 44.43%
42 | c1cnc(NCc2cncc3c2CCN(CC2CC2)C3)nc1 | 30.99%
43 | CCn1cnnc1Cn1cccc(C(F)(F)F)c1=O | 62.01%
44 | COC(=O)NCC(=O)N1CCCn2nc(CN3CC[C@H](F)C3)cc2C1 | 52.85%
45 | CNc1nc(C(=O)N2CCN(c3cc(C)nc(C)c3)CC2)cs1 | 7.64%
46 | COc1ccc(Cl)cc1-n1cnc(CCNC(C)=O)c1 | 26.74%
47 | CC(=O)N(CCc1nc(-c2cc(C(N)=O)oc2C)cs1)C(C)C | 10.22%
48 | Cn1c(CC2CCS(=O)(=O)C2)nnc1SCCOc1cccc(Cl)c1 (stereo not given) | 42.62%
49 | N[C@@H]1c2ccccc2C2(CCN(c3ncccc3C(F)(F)F)CC2)[C@H]1O | -7.99%
50 | Cc1nc(CN2CCCC(NCCCOc3ccc(F)cc3)C2)no1 (stereo not given) | 4.18%
51 | CCOCC(=O)N1C[C@H]2CN(CC3CC3)C(=O)[C@H]2C1 | -3.65%
52 | CN(Cc1ccccc1CN1CCCC1)C(=O)c1c[nH]c(=O)[nH]1 | 0.31%
53 | COCC(=O)N1CC[C@H]2C[C@H](c3nnc(C4CC4)o3)O[C@@H]2C1 | 50.61%
54 | CN(CCc1nccs1)C(=O)CC1(O)CCCCC1 | 25.78%

Row | SMILES | INHIBITION
55 | CC1CCN(C(=O)CSCCN2CCOCC2)CC1 | 8.64%
56 | CCS(=O)(=O)CCNC(=O)[C@@]12CNC[C@@H]1CN(C1CCCC1)C2 | -13.8%
57 | C1CC(N2C[C@@H]3COC[C@]3(COCC3CCOCC3)C2)C1 | 22.96%
58 | CCOC(=O)Cn1nnnc1-c1ccccc1 | 23.9%
59 | CCN(C(=O)NCCc1ccccc1Cl)C(C)CS(C)(=O)=O (stereo not given) | 34.46%
60 | Cc1nc(CN2C(=O)CC[C@@H]3[C@H]2CCN3C2CCOCC2)cs1 | -6.68%
61 | O=C1CCCN1Cc1nnn2c1CN(c1ncccn1)CCC2 | 1.48%
62 | OC[C@H]1CN(Cc2c(Cl)cncc2Cl)C[C@H]1CN1CCOCC1 | 14.13%
63 | CCCN(CC(=O)N(C)C)C(=O)c1ccc(-c2nc(C)cs2)cc1 | -0.15%
64 | CS(=O)(=O)NC1CC(=O)N(c2ccccc2Cl)C1 (stereo not given) | 34.28%
65 | CC1(CCNC(=O)NCc2ccsc2)OCCO1 | 57.23%
66 | COCc1cnc2n1CCN(C(=O)c1ccc3ccccc3n1)C2C (stereo not given) | 53.08%
67 | CC(C)c1cnc(CN(C)C2CCN(CCc3cnn(C)c3)C2)o1 (stereo not given) | 5.59%
68 | Cc1nnc(N2CCOC(C)(C(=O)N(C)C)C2)c2ccccc12 (stereo not given) | 29.68%
69 | CNC(=O)NC(=O)CSC(C)c1ccccc1F (stereo not given) | 20.74%
70 | CCc1cccnc1NCc1cnc(N2CCOCC2)nc1 | -20.29%
71 | CCCc1nc(C)c(C(=O)NS(=O)(=O)c2cccnc2)s1 | -25.2%
72 | Cc1nn(C)c2ncnc(N3CCCC(OCc4ccccn4)C3)c12 (stereo not given) | 10.23%
73 | O=C(Nc1cccnc1)[C@H]1CN(C2CCCC2)C[C@H]2OCC[C@@H]12 | -42.87%
74 | CN(C)S(=O)(=O)N1CCC(C(O)c2ccc(Cl)cc2)CC1 (stereo not given) | 24.36%
75 | CS(=O)(=O)c1cccc(C(=O)NCc2nc3cc(F)ccc3[nH]2)c1 | 30.57%
76 | Cc1cccc(C(=O)N2CCCC(Cc3cncc4ccccc34)C2)n1 (stereo not given) | 33.77%
77 | Cc1cccc(N2CCC(NC(=O)CCCc3cccs3)CC2)n1 | -52.85%
78 | O=C(NC1CCCN(c2ncccn2)C1)c1ccoc1 (stereo not given) | 36.98%
79 | CCn1ccnc1CN1CCN(Cc2ccc(C#N)cc2)CC1 | 71.23%
80 | CN(CCc1ccccc1)Cc1cc(C(=O)N2CCSCC2)no1 | 72.05%
81 | CC(NC(=O)NCCS(C)(=O)=O)c1ccc2c(c1)CCC(=O)N2 (stereo not given) | 60.13%

Row | SMILES | INHIBITION
82 | CCNC(=O)[C@@H]1C[C@@H](NC(=O)CSC)CN1Cc1ccncc1 | 16.05%
83 | CC(=O)N1CCC(c2nn(C)c(=O)n2-c2ccccc2)CC1 | 64.06%
84 | COc1ccccc1N1CCN(CC[C@H](O)c2ccccc2)CC1=O | -23.57%
85 | CC(C)c1cc(CN(C)C(=O)CN2CCCCC2=O)no1 | -11.61%
86 | CCN1CCc2c(CNC(=O)c3nccn3C)cncc2C1 | 10.71%
87 | CCC(O)Cn1nc(CCSC)nc1-c1ccc2[nH]ccc2c1 (stereo not given) | 20.45%
88 | CCc1nc(C2CCCN(C(=O)c3ccc(OC(C)C)nc3)C2)no1 (stereo not given) | 54.92%
89 | CN(C)C(=O)N1CCN(C)c2ncccc2C1 | 47.25%
90 | O=C(Nc1cccc(OC(F)F)c1)C1CN(S(=O)(=O)C2CC2)C1 | 21%
91 | COc1cccc(CNC(=O)N2CCCC(Cn3cc(CN)nn3)C2)c1 (stereo not given) | 76.82%
92 | CC(=O)Nc1cccc(C(=O)Nc2cnc3n2CCCC3)c1 | 19.61%
93 | O=C(Cn1cc(C(=O)O)ccc1=O)Nc1cc(F)ccc1F | 63.46%
94 | CN(C)CC(=O)N1CC[C@H]2OCC[C@@]2(COCC2CC2)C1 | 11.87%
95 | COCCN1CCOCC12CCN(C(=O)c1ccncc1)CC2 | -41.59%
96 | Fc1ccc(N2CCCN(Cc3ccc(-c4cc[nH]n4)o3)CC2)cc1 | -62.99%
97 | Cn1nccc1CCNC(=O)[C@H]1CNC[C@H](C(=O)N2CCCC2)C1 | 27.73%
98 | CCC1CN(C(=O)c2cc(CN(C)CCc3ccccc3)on2)CCO1 (stereo not given) | -11.41%
99 | COc1ccccc1CN(Cc1cccnc1)Cc1c[nH]c(C)n1 | 55.29%
100 | Cc1nc(N2CCCC2)nc2c1CCN(C(=O)CC1CCCC1)CC2 | 1.33%
101 | NC(=O)c1cc(C2CC2)nc2ccc(F)cc12 | -28.49%
102 | O=C(Nc1ccccc1Oc1cccc(F)c1)NC1CCS(=O)(=O)C1 (stereo not given) | 11.88%
103 | CN1C[C@H]2CC[C@@H](CC1=O)N2C(=O)c1ccc(-c2ccccc2)[nH]c1=O | -40.36%
104 | COCCOCC(=O)Nc1cc(C)ccc1F | 12.56%
105 | O=C(NCCOc1ccc(Cl)cn1)Nc1ccccn1 | -65.52%
